High-throughput results from PubChem.
An excerpt weighted towards active compounds, which were near 19% of everything screened.
RORgamma inh: inhibitors of mouse ROR gamma transcriptional activity; Potency, µM (doses to about 53.6 µM), most hits filed as inhibitors; 310,000 compounds, 5.4% hits; AID 2551; Drosophila S2 Gal4-RORgamma UAS-luciferase reporter, 20 h; P51450; also: nearly all actives have a fitted effect of over 60% in size
Target sequence (P51450 whole entry, looked up, the tested form may be a part): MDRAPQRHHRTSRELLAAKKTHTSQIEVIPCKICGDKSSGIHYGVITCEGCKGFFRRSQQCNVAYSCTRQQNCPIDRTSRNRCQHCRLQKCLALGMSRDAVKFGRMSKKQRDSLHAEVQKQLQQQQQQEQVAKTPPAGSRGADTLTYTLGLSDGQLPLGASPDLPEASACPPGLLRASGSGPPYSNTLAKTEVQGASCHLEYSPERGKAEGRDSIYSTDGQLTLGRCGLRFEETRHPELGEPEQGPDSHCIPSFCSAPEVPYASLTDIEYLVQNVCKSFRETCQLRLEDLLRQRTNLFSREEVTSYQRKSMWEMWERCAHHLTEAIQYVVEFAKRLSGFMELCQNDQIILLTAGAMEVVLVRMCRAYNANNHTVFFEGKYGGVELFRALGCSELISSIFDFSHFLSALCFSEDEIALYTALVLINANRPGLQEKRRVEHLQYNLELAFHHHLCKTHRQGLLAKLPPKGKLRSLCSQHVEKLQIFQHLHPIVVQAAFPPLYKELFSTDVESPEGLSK
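Using a luciferase readout, inhibitors were identified by reduced reporter activity in Drosophila cells coexpressing a copper-inducible Gal4–ROR gamma fusion and UAS-driven Photinus luciferase, incubated 20 hr after 700 uM copper sulfate.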
Gal4-VP16 FLuc: inhibits Gal4-VP16 luciferase reporter, ROR gamma counter-screen; Drosophila S2 Gal4-VP16 UAS-luciferase, luminescence, 20 h; Potency, µM (series often up to 53.6 µM), hits mostly inhibitors; 310,000 compounds, 3.5% hits;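 also: Gal4-VP16 expression switched on by copper sulfate through the metallothionein promoter; nearly all actives have a fitted effect of over 50% in size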
DT40 TDP1 CPT: DT40-hTDP1 cell growth loss with CPT; chicken DT40 Tdp1-/-;hTDP1 cells + 20 nM CPT, ATP luminescence, 48 h; Potency, µM (top dose mostly 46.2 µM), hits mostly inhibitors; 420,000 compounds, 12% hits; AID 686979; also: nearly all actives have a fitted effect of over 55% in size
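Chicken DT40 Tdp1-/- cells stably complemented with human TDP1 were seeded at 400 cells/well in medium containing 20 nM camptothecin, exposed to pin-transferred compounds, and grown at 37 °C for at least 48 hr. Viability was read as ATP luminescence.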
TDP1 inh: blocks human tyrosyl-DNA phosphodiesterase 1; recombinant TDP1, AlphaScreen DNA substrate cleavage; Q9NUW8; Potency, µM (doses to about 130 µM), most hits filed as inhibitors; AID 485290; 350,000 compounds, 0.28% hits; also: nearly all actives have a fitted effect of over 40% in size
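Here, a 5' biotin and 3' phosphotyrosine-FITC DNA oligonucleotide reports Tdp1 activity: intact substrate bridges AlphaScreen beads, while cleavage leaves a 3' phosphate and drops signal. All incubations at room temperature.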
TDP1 cell noCPT: qHTS for Inhibitors of human tyrosyl-DNA phosphodiesterase 1 (TDP1): qHTS in cells in absence of CPT; DT40 Tdp1-/- hTDP1 cells, no CPT, ATP luminescence, 48 h; Potency, µM (series often up to 46.2 µM), usual class: inhibitors; 420,000 compounds, 15% hits; AID 686978, 2013; also: nearly all actives have a fitted effect of over 55% in size
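DT40 Tdp1-/-;hTDP1 cells, no CPT (DMSO vehicle only), 400 cells/well; compounds pin-transferred; ≥48 hr, 37 °C; CellTiter-Glo 30 min RT dark, luminescence read.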
Large screens that a line does not name were inactive; ! = repeats disagree. Calls follow the shape of the dose curve; as a rule, active = well fitted curve in the direction sought with a large enough effect; inconclusive = small, poorly fitted or top-dose-only effect, or another doubt; inactive = no such curve, though single readings can be large; an effect the other way counts as inactive or inconclusive.

O=C(CCc1ccccc1)Nc1ccc(F)cc1F	RORgamma inh inconclusive
COc1ccc(C)cc1NC1=C(Cl)C(=O)N(C2CCCCC2)C1=O	DT40 TDP1 CPT inconclusive, TDP1 cell noCPT 12µM
O=C(COc1ccc(Cl)cc1)Nc1ccc2c(c1)CCC2	RORgamma inh inconclusive, DT40 TDP1 CPT inconclusive, TDP1 cell noCPT inconclusive
Cc1ccc(S(=O)(=O)NC(C(=O)N2CCN(S(=O)(=O)c3cccc(F)c3)CC2)C(C)C)cc1 (configuration not stated)	none (no result: RORgamma inh, Gal4-VP16 FLuc)
CCOC(=O)C(CC)n1nc(C)n2c(cc3occc32)c1=O (configuration not stated)	DT40 TDP1 CPT inconclusive
O=C(Nc1ncc(Cc2ccc(SC(F)F)cc2)s1)c1ccccc1	RORgamma inh 13µM, Gal4-VP16 FLuc 20µM, DT40 TDP1 CPT 2.9µM, TDP1 cell noCPT 2.3µM
O=C1CC(N(Cc2ccc3c(c2)OCO3)C(=O)Nc2ccc(F)cc2)C(=O)N1c1ccccc1 (configuration not stated)	none
CCO[C@@H]1OC(C(=O)N2CCN(Cc3ccccc3)CC2)=C[C@H](c2csc3ccccc23)[C@H]1CCCO	DT40 TDP1 CPT 13µM, TDP1 cell noCPT 29µM
Cc1cc(C(=O)COC(=O)c2cccnc2Cl)c(C)n1CC1CCCO1 (configuration not stated)	RORgamma inh inconclusive, DT40 TDP1 CPT 23µM, TDP1 cell noCPT inconclusive
CC(=O)C1=C(C)NC(=O)CC1c1ccccc1Cl (configuration not stated)	RORgamma inh inconclusive
COc1ccc(/C=N/NC(=O)c2cccc([N+](=O)[O-])c2)cc1OS(=O)(=O)c1ccc(C)cc1	RORgamma inh 4µM, Gal4-VP16 FLuc inconclusive, DT40 TDP1 CPT 4.1µM, TDP1 cell noCPT 2.6µM
COc1c(C(=O)Nc2nccs2)ccc2ccccc12	DT40 TDP1 CPT inconclusive, TDP1 cell noCPT inconclusive (no result: TDP1 inh)
CCOC(=O)CSc1n[nH]c(NC(=O)c2cccc(C(F)(F)F)c2)n1	none
Cc1oc(-c2ccc(Cl)cc2)nc1CN1CCCC(C(=O)NCCc2ccc(Cl)cc2)C1 (configuration not stated)	DT40 TDP1 CPT 7.3µM, TDP1 cell noCPT 5.8µM (no result: RORgamma inh, Gal4-VP16 FLuc)
CCOC(=O)c1ccc(NC(=S)N2CCSC2c2c(F)cc(F)cc2F)cc1 (configuration not stated)	RORgamma inh 13µM, Gal4-VP16 FLuc inconclusive, DT40 TDP1 CPT 23µM, TDP1 cell noCPT 26µM
CC(C)CCN1CCN(Cc2cccn2-c2cccnc2)CC1CCO (configuration not stated)	none
CN(C)CCn1c2c(c(SCC(=O)Nc3ccc4c(c3)OCCO4)nc1=O)CCCC2	none (no result: RORgamma inh, Gal4-VP16 FLuc)
O=C(CCCOc1ccc(Cl)cc1)Nc1ccc(N2CCOCC2)cc1	TDP1 cell noCPT inconclusive
Cc1ccc2nc(-c3ccc(NC(=O)CN4C(=O)NC(C)(c5ccc(OC(F)F)cc5)C4=O)cc3)sc2c1 (configuration not stated)	RORgamma inh inconclusive, Gal4-VP16 FLuc inconclusive, DT40 TDP1 CPT 14.6µM, TDP1 cell noCPT 23.1µM
Cc1nc(N)nc(C)c1Cc1ccccc1	none
COc1ccccc1N(CC(=O)Nc1ccc(S(=O)(=O)N2CCCCC2)cc1)S(C)(=O)=O	RORgamma inh inconclusive, DT40 TDP1 CPT inconclusive, TDP1 cell noCPT 18µM
CC(=O)Nc1nc2c(F)cccc2s1	none (no result: RORgamma inh, Gal4-VP16 FLuc, TDP1 inh)
COCCNc1nc(NCCCN2CCCC2=O)c2sccc2n1	none (no result: RORgamma inh, Gal4-VP16 FLuc, TDP1 inh)
Cc1sc(NC(=O)c2ccco2)c(C(c2cccnc2)N2CCN(c3ccc(F)cc3)CC2)c1C (configuration not stated)	DT40 TDP1 CPT 1.84µM, TDP1 cell noCPT 5.8µM
Cc1ccc(-c2c(C(=O)N3CCN(c4cccc(C)c4C)CC3)oc(=O)c3ccccc23)cc1	DT40 TDP1 CPT inconclusive, TDP1 cell noCPT 21µM (no result: RORgamma inh, Gal4-VP16 FLuc)
CCn1c(=S)[nH]c2cc(S(=O)(=O)N3CCCCC3)ccc21	RORgamma inh 10µM, Gal4-VP16 FLuc inconclusive, DT40 TDP1 CPT inconclusive, TDP1 cell noCPT 12.6µM
Cc1ccccc1NC(=S)NCCc1ccc(S(N)(=O)=O)cc1	none
O=C(CSc1oc(-c2cccs2)nc1S(=O)(=O)c1ccc(F)cc1)NCC1CCCO1 (configuration not stated)	RORgamma inh inconclusive, DT40 TDP1 CPT inconclusive, TDP1 cell noCPT inconclusive
O=S(=O)(NCCS(=O)(=O)N1CCN(c2ccccc2)CC1)c1ccccc1	TDP1 cell noCPT inconclusive
O=[N+]([O-])c1ccc(/C=N/Nc2ncccc2[N+](=O)[O-])s1	DT40 TDP1 CPT 1.5µM, TDP1 cell noCPT 1.3µM (no result: RORgamma inh, Gal4-VP16 FLuc, TDP1 inh)
CCCCC(CC)CNC(=O)c1[nH]c(C)c(C(C)=O)c1C (configuration not stated)	DT40 TDP1 CPT inconclusive, TDP1 cell noCPT 23µM
